Screening data (PubChem)
This is a sample that favours compounds with a hit; in the whole collection about 7.9% have one here.
HCV inh – HCV inhibition. Huh7.5.1 HCVcc-Cre infection, luciferase reporter, 44 h. Potency, µM (highest dose often 41.8 µM), hits mostly inhibitors. 3.4% of 340,000 active. AID 651820; active = well fitted inhibition curve with a large enough effect; inconclusive = small, poorly fitted or top-dose-only effect, or another doubt; inactive = no such curve, though single readings can be large or run the other way
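Compounds are dispensed onto cells plated 4 h earlier at 1,000 per well, with HCVcc-Cre virus (about 0.5 moi) added next. Following 44 h of culture, luminescent signal is measured for 15 sec after 15 min with substrate at room temperature.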
Marburg entry inh – inhibitors of Marburg virus binding or cell entry; Potency, µM (titrated, usually from 37.8 µM), most hits filed as inhibitors; AID 540276; 1.8% of 300,000 active; Marburg virus pseudotyped entry inhibition, cell reporter; calls by dose curve; tested in HEK293 cells
Lassa entry inh – inhibitors of Lassa virus binding or cell entry; Lassa virus pseudotype entry inhibition, cell reporter; Potency, µM (titrated, usually from 37.9 µM), hits mostly inhibitors; 1.2% of 300,000 active; calls by dose curve; tested in HEK293 cells; note: nearly all actives have a fitted effect of over 50% in size
FMDV inh – antivirals against foot and mouth disease virus; FMDV antiviral cell-based qHTS; Potency, µM (top dose mostly 57.9 µM), usual class: inhibitors; 1.2% of 410,000 active; calls by dose curve; tested in HEK293T cells; note: read-out not given here; nearly all actives have a fitted effect of over 45% in size
HCMV antiviral – blocks human cytomegalovirus replication; HFF cells, HCMV-luciferase reporter, 72 h; active compounds read low; activity change, negative = inhibition, % at 57.5 µM; 4.5% of 410,000 active; AID 1259415; in the data active = activity change below about -60%; inconclusive = no clear call, values can overlap the other calls; inactive = above about -39%
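Steps: HFFs plated, 16 h 37C; compounds added; HCMV-luciferase added to MOI 1 PFU/cell; 72 h 37C; OneGlo reagent, 5 min room temperature; luminescence read, normalized to controls.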
A number is an active result; - = inactive; ? = inconclusive; . = no result shown; ! = not confirmed by another sample; [ ] = remark or other dose.

SMILES	HCV inh	Marburg entry inh	Lassa entry inh	FMDV inh	HCMV antiviral
COc1cc([C@H]2NC(=O)C[C@@H]2C(=O)O)ccc1OC(C)C	.	.	.	.	-
O=S1(=O)CC(N2CCN(CCO)CC2)CN1Cc1cn(Cc2ccccc2)nn1 (stereo not given)	.	.	.	-	-
COc1ccc(OCCN2C(=O)c3ccccc3C2=O)cc1	-	-	-	-	-
COc1cc(C(=O)OCC(=O)Nc2sccc2C(N)=O)cc(OC)c1OC	?	.	.	?	-
Nc1nonc1C(=O)NCCNCc1cc(Br)ccc1OCc1ccc(F)cc1	?	?	-	?	-
Cc1ccc(CNC(=O)C(=O)NCC2OCCN2S(=O)(=O)c2ccc(Br)cc2)cc1 (stereo not given)	.	?	7.9µM	?	?
COc1ccc(Cc2c(-c3ccc(OC)c(OC)c3)nc3c(C)cc(Br)cn23)c(C)c1	.	.	.	?	-61.2
COC1CCC(C2CC(=O)C3=C(CCCC3)O2)CC1 (stereo not given)	.	-	.	.	.
COc1cc(C(O)c2nc(-c3ccncc3)cs2)ccc1F (stereo not given)	.	.	.	?	-
C=CC[C@@H](CC(=O)N(CCO)Cc1ccccc1)C(=O)NC[C@@H](OC(=O)[C@@H](CC=C)CC(=O)OC(C)(C)C)c1ccccc1	10µM	.	.	?	-
c1ccc(C2=NNC(=NC3CC3)SC2)cc1	-	?	8.2µM	.	-
CC(=O)OC[C@H]1O[C@H](C#Cc2ccccc2Cl)C=C[C@@H]1OC(C)=O	.	-	.	.	.
CCC(CC)c1nn2c(=O)cc(COc3ccc(NC(=O)c4ccccc4Cl)cc3)nc2s1	.	?	?	-	-
Cc1ccc(NC(=O)C2CC(O)CN2C(=O)OCc2ccccc2)c(C)c1 (stereo not given)	-	-	-	-	-63
CCOc1ccccc1C1N=C(N)Nc2nc3ccccc3n21 (stereo not given)	.	-	-	-	-
Cc1ccc(NC(=O)c2ccc(CNS(=O)(=O)c3ccc4c(c3)C(C)(C)C(=O)N4C)cc2)cc1C	.	.	?	35.5µM	-
CN(c1ccccc1)S(=O)(=O)c1cccc(NC(=O)CSc2nnc(N)s2)c1	?	18µM	?	?	-
COc1cc(C2C(C#N)=C(C)NC3=C2C(=O)CC(C)(C)C3)cc(OC)c1O (stereo not given)	-	-	-	-	-61.2
O=C(/C=C/c1ccc([N+](=O)[O-])cc1)Nc1ncc([N+](=O)[O-])s1	11µM	5.8µM	?	-	-113
CC1(CO)COC2(OC1)C(=O)Nc1ccccc12 (stereo not given)	-	-	-	-	-76
COc1cccc(NC(=O)CSc2nc3n[nH]c(C)c3c(=N)n2-c2cccc(OC)c2)c1	10µM	?	-	-	-
O=C(COC(=O)CCC(=O)N1CCOCC1)Nc1ccc(Br)cc1Br	-	-	?	-	-
COc1cc(NC(=O)CCCc2c[nH]c3ccccc23)cc(OC)c1	?	.	.	-	-
NC(Cc1ccccc1)c1csc(NC(=O)c2cccc(OC(F)(F)F)c2)n1 (stereo not given)	.	.	.	?	-101.1
CCn1cc(S(=O)(=O)c2cccc(C)c2)c(=O)c2cc(F)c(N3CCN(c4ccccc4)CC3)cc21	.	.	-	-	-
SMILES	HCV inh	Marburg entry inh	Lassa entry inh	FMDV inh	HCMV antiviral
Cc1cccc2cc(CN(Cc3ccco3)C(=O)c3cccs3)c(=O)[nH]c12	-	-	-	-	-98.7
CCCc1cc(C(=O)Nc2c(C)nn(Cc3c(Cl)cccc3Cl)c2C)no1	.	?	3.98µM	-	-
CCOC(=O)Cn1c(=O)oc2cc(S(=O)(=O)N3CCN(c4cccc(Cl)c4)CC3)ccc21	.	-	-	-	-
CCOC(=O)CNS(=O)(=O)c1cc(-c2nnc(Nc3ccc4c(c3)OCO4)c3ccccc23)ccc1C	?	?	-	-	-65
CCCN1C(C(=O)c2ccccc2)=C(OC(=O)c2ccc(C)cc2)c2ccccc2S1(=O)=O	.	-	?	-	-85
C/C(=N\NC(=O)c1ccc(CN2CCc3ccccc3C2)cc1)c1ccccc1O	5.6µM	?	-	22µM	-96
CCOc1ccccc1CNC(=O)C1CCN(c2nc3ccccc3nc2C(F)(F)F)CC1	.	.	-	-	-
O=C(NCc1cccs1)c1ccc(CSc2nc3ccncc3n2Cc2ccccc2F)cc1	.	?	.	-	-
O=C(O)CCC(=O)N1N=C(c2ccccc2)CC1c1ccc2c(c1)OCO2 (stereo not given)	-	.	.	-	-
O=C(/C=C/c1cccs1)N1CCc2ccccc21	-	8.2µM	?	-	-
CCCNC(=O)C(Cc1cccc(Cl)c1)NC(=O)c1ccccc1 (stereo not given)	-	.	.	-	-
NNC(=O)C1C(O)CCC2CN3CCc4c([nH]c5ccccc45)C3CC21 (stereo not given)	-	?	-	-	-100
CC1CCCCN1C(=O)CSc1n[nH]c(-c2ccccc2Cl)n1 (stereo not given)	.	.	-	-	-
CCN1C(C(=O)c2ccccc2)=C(OC(=O)C(C)C)c2ccccc2S1(=O)=O	.	?	?	-	-
COC(=O)c1sccc1S(=O)(=O)N1CCN(c2ccc(C(C)=O)cc2)CC1	.	.	-	-	-
CCCCN(C(=O)C1CCN(C(=O)c2ccccc2C)CC1)c1c(N)n(CCCC)c(=O)[nH]c1=O	-	-	-	-	-
COc1cccc(CN2CCC2(C)C(=O)Nc2cccc(Oc3ccccc3)c2)c1OC (stereo not given)	.	.	.	-	-61
CC(C)CNC(=O)C1(C)CCCN1Cc1ccc(S(C)(=O)=O)cc1 (stereo not given)	.	.	.	-	-101.6
COc1ccc(N2CCN(Cc3cc(=O)oc4cc(-c5ccccc5)c(O)cc34)CC2)cc1	-	?	-	-	-80
O=[N+]([O-])c1cccc(-c2noc3ccccc23)c1	.	.	.	.	-
COc1ccc(Cl)cc1NC(=O)CCS(=O)(=O)c1cccc2nonc12	.	-	-	-	-86
COc1ccc(CCNC(=O)c2cc(=O)c3cc(C)ccc3o2)cc1OC	22µM	.	.	?	?
Cc1cn([C@@H](CCCCNC(=O)OC(C)(C)C)C(=O)NCCCCCCCCCCC(=O)N2CCN(C(=O)OC(C)(C)C)CC2)nn1	?	.	.	11µM	.
CC(C)[C@@H](OCc1ccccc1)[C@H](C)C=NO[C@H](C)c1cn([C@@H]2COC[C@@H]2O)nn1	.	-	.	.	.
CCN(CC)CCNC(=O)c1ccc(NC(=O)c2ccc(COc3ccccc3)cc2)cc1	11.2µM	?	-	-	?
SMILES	HCV inh	Marburg entry inh	Lassa entry inh	FMDV inh	HCMV antiviral
COc1ccc(N2CCN(C(CNC(=O)c3cccc(OC)c3)c3cccnc3)CC2)cc1 (stereo not given)	.	.	-	-	-
CCn1c(CCl)nc2cc(S(=O)(=O)N3CCOCC3)ccc21	?	-	?	28.2µM	-
C=CCOC(=O)C(C(=O)CC)[C@@H](NC(=O)OC)c1ccc(F)cc1 (stereo not given in full)	.	-	.	.	.
COc1ccc(S(=O)(=O)N(C)c2ccc(C(=O)NCc3ccncc3)cc2)cc1	-	-	-	-	-
Cc1c(NC(=O)OCCSc2nc(N(C)C)nc(N(C)C)n2)sc(=S)n1C	14.1µM	-	-	.	?
CC1=NC(=O)C(N=Nc2cccc(C(=O)O)c2)N1c1ccccc1 (stereo not given)	-	2.6µM	2.3µM	8.9µM	-
O=C(Nc1nnc(S(=O)(=O)N2CCCc3ccccc32)s1)c1ccccc1	.	.	?	-	-
C=CCn1c(C)cc(C2=NNC(=Nc3ccc(C)cc3)SC2)c1C	-	?	-	-	-
COc1cc2nc(CN(CCO)C3CS(=O)(=O)CC3O)nc(N3CCCCC3)c2cc1OC (stereo not given)	.	.	.	-	.
COc1ccc(CN2CCN(C(=O)Cn3c(=O)oc4cc(Cl)ccc43)CC2)c(OC)c1OC	3.55µM	.	.	-	?
Cc1cccn2c(=O)c3cc(C(=O)NC(C)c4ccccc4)c(=N)n(CCOCCO)c3nc12 (stereo not given)	.	?	-	-	-
